Results taken from PubChem BioAssay AID743497 (The Scripps Research Institute Molecular Screening Center, 2014).
Calls of active or inactive are those of the source.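 How the source made its calls: active means IC50 of 10 µM or lower; inactive means IC50 above 10 µM.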

Test: small molecules binding CAG repeat RNA – biochemical, fluorescence, dose response, MedChem round 1, SAR follow-up (AID 743497)
Details: r(CAG) RNA 1x1 AA loop, TO-PRO-1 displacement fluorescence

IC50, inactive:
Cc1ccc(-c2nn(-c3ccccc3)cc2/C=C/C(=O)Nc2cccc(S(N)(=O)=O)c2)cc1 > 29.9 µM
CCN1CCN(C(=O)/C=C/c2cn(-c3ccccc3)nc2-c2ccccc2)CC1 > 29.9 µM
NC(=O)c1cc(NC(=O)/C=C/c2cn(-c3ccccc3)nc2-c2ccc(F)cc2)c(F)cc1F > 29.9 µM
CN(C)CCCNC(=O)/C=C/c1cn(-c2ccccc2)nc1-c1ccccc1 > 29.9 µM
Cc1ccc(-c2nn(-c3ccccc3)cc2/C=C/C(=O)Nc2ccc(S(N)(=O)=O)cc2)cc1 29.1 µM
CCN(c1ccccc1)S(=O)(=O)c1ccc(NC(=O)c2oc3ccc(F)cc3c2C)cc1 > 29.9 µM
Cc1c(C(=O)Nc2ccc(S(=O)(=O)NCCCN3CCOCC3)cc2)oc2ccc(F)cc12 > 29.9 µM
NS(=O)(=O)c1ccc(NC(=O)/C=C/c2cn(-c3ccccc3)nc2-c2cccc(Cl)c2)cc1 > 29.9 µM
CNC(=O)Cc1ccc(NC(=O)/C=C/c2cn(-c3ccccc3)nc2-c2ccc(F)cc2)cc1 > 29.9 µM
CN(C)C(=O)C1CCN(C(=O)/C=C/c2cn(-c3ccccc3)nc2-c2ccccc2)CC1 > 29.9 µM
COc1ccc(-c2nn(-c3ccccc3)cc2/C=C/C(=O)Nc2cccc(NC(C)=O)c2)cc1OC > 29.9 µM
CCN(CC)C(=O)/C=C/c1cn(-c2ccccc2)nc1-c1ccccc1 > 29.9 µM
O=C(/C=C/c1cn(-c2ccccc2)nc1-c1ccccc1)NCc1ccccc1 > 29.9 µM
Cc1c(C(=O)Nc2ccc(S(=O)(=O)Nc3ncccn3)cc2)oc2ccc(F)cc12 > 29.9 µM
CN1C(=O)/C(=C/c2cn(-c3ccccc3)nc2-c2ccccc2)c2ccccc21 > 29.9 µM
O=C(/C=C/c1cn(-c2ccccc2)nc1-c1ccccc1)NCCc1c[nH]c2ccccc12 > 29.9 µM
CN1CCC(N(C)C(=O)/C=C/c2cn(-c3ccccc3)nc2-c2ccccc2)CC1 > 29.9 µM
CCOC(=O)N1CCC(NC(=O)/C=C/c2cn(-c3ccccc3)nc2-c2ccccc2)CC1 > 29.9 µM
O=C(/C=C/c1cn(-c2ccccc2)nc1-c1ccccc1)Nc1cc(S(=O)(=O)N2CCCC2)ccc1Cl > 29.9 µM
N#C/C(=C/c1cn(Cc2ccccc2)nc1-c1cccnc1)C(=O)Nc1ccc(C(=O)O)cc1 16 µM
COc1ccc(NC(=O)/C=C/c2cn(-c3ccccc3)nc2-c2ccc(OC)cc2)cc1 > 29.9 µM
O=C(/C=C/c1cn(-c2ccccc2)nc1-c1ccccc1)NCCO > 29.9 µM
COC(=O)c1ccc(NC(=O)/C=C/c2cn(CCC#N)nc2-c2ccc(F)cc2)cc1 > 29.9 µM
Cc1c(C(=O)Nc2ccc(S(=O)(=O)N(C)Cc3ccccc3)cc2)oc2ccc(F)cc12 > 29.9 µM
O=C(/C=C/c1cn(-c2ccccc2)nc1-c1ccccc1)N1CCN(CC(=O)N2CCCC2)CC1 > 29.9 µM

IC50, active:
CS(=O)(=O)Nc1cc(NC(=O)/C=C/c2cn(-c3ccccc3)nc2-c2ccccc2)ccc1F 6.38 µM
O=C(/C=C\c1cn(-c2ccccc2)nc1-c1ccc(F)cc1)Nc1ccc(C(=O)O)cc1 2.15 µM
O=C(/C=C/c1cn(-c2ccccc2)nc1-c1ccc2ccccc2c1)Nc1ccc(C(=O)O)cc1 2.18 µM
COc1ccc(-c2nn(-c3ccccc3)cc2/C=C/C(=O)Nc2ccc(C(=O)O)cc2)cc1 1.94 µM
CC(=O)NS(=O)(=O)c1ccc(NC(=O)/C=C/c2cn(-c3ccccc3)nc2-c2ccccc2)cc1 1.62 µM
